Publication PMC5540273 (PLoS ONE, 2017)

Tests used:
Settings in all cases: concentration: 1 μM, replicates: in singlicate; n = 1
[1] = test system: BUB1
[2] = test system: CAMK1B
[3] = test system: CAMK1D
[4] = test system: CAMK1G
[5] = test system: CAMK1
[6] = test system: CAMK2A
[7] = test system: CAMK2B
[8] = test system: CAMK2D
[9] = test system: CAMK2G
[10] = test system: CAMK4
[11] = test system: CAMKK1
[12] = test system: CAMKK2
[13] = test system: CASK
[14] = test system: T1, CDC2L1
T1 construct: gene CDK11B

[15] = test system: CDC2L2
[16] = test system: T2, CDC2L5
T2 construct: gene CDK13

[17] = test system: T3, CDK11
T3 construct: gene CDK19

[18] = test system: CDK2
[19] = test system: CDK3
[20] = test system: CDK4-cyclinD1
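Note: KINOMEscan kinase panel screen.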

## Cc1c(Cn2c(C)nn3c(=O)cc(N4CCOC(C)C4)nc23)cccc1C(F)(F)F (stereo not drawn) [GSK2344444]
[1]
  %Inh: 0%
[2]
  %Inh: 10%
[3]
  %Inh: 9%
[4]
  %Inh: 0%
[5]
  %Inh: 0%
[6]
  %Inh: 0%
[7]
  %Inh: 0%
[8]
  %Inh: 0%
[9]
  %Inh: 10%
[10]
  %Inh: 0%
[11]
  %Inh: 0%
[12]
  %Inh: 0%
[13]
  %Inh: 0%
[14]
  %Inh: 0%
[15]
  %Inh: 0%
[16]
  %Inh: 0%
[17]
  %Inh: 0%
[18]
  %Inh: 0%
[19]
  %Inh: 4%
[20]
  %Inh: 0%

## COc1ccc(Nc2ncc(C#N)c(Nc3ccccc3C(N)=O)n2)cc1N1CCN(C)CC1.Cl [GSK1558669]
[1]
  %Inh: 87%
[2]
  %Inh: 100%
[3]
  %Inh: 99.1%
[4]
  %Inh: 83%
[5]
  %Inh: 95.6%
[6]
  %Inh: 92.5%
[7]
  %Inh: 78%
[8]
  %Inh: 83%
[9]
  %Inh: 86%
[10]
  %Inh: 0%
[11]
  %Inh: 96.9%
[12]
  %Inh: 98.5%
[13]
  %Inh: 75%
[14]
  %Inh: 0%
[15]
  %Inh: 1%
[16]
  %Inh: 69%
[17]
  %Inh: 0%
[18]
  %Inh: 96.3%
[19]
  %Inh: 90%
[20]
  %Inh: 94.8%

## COc1ccc(Nc2nccc(N3CCC(NC(=O)Nc4cccc(C(C)=O)c4)C3)n2)cc1 (stereo not drawn) [GSK1379731]
[1]
  %Inh: 0%
[2]
  %Inh: 13%
[3]
  %Inh: 40%
[4]
  %Inh: 0%
[5]
  %Inh: 37%
[6]
  %Inh: 0%
[7]
  %Inh: 0%
[8]
  %Inh: 1%
[9]
  %Inh: 11%
[10]
  %Inh: 0%
[11]
  %Inh: 0%
[12]
  %Inh: 1%
[13]
  %Inh: 0%
[14]
  %Inh: 0%
[15]
  %Inh: 0%
[16]
  %Inh: 0%
[17]
  %Inh: 79%
[18]
  %Inh: 0%
[19]
  %Inh: 0%
[20]
  %Inh: 2%

## COc1ccc(Nc2nccc(N3CCC(NC(=O)Nc4cc(C)ccc4C)C3)n2)cc1 (stereo not drawn) [GSK1379741]
[1]
  %Inh: 33%
[2]
  %Inh: 13%
[3]
  %Inh: 0%
[4]
  %Inh: 0%
[5]
  %Inh: 0%
[6]
  %Inh: 0%
[7]
  %Inh: 0%
[8]
  %Inh: 0%
[9]
  %Inh: 0%
[10]
  %Inh: 0%
[11]
  %Inh: 0%
[12]
  %Inh: 0%
[13]
  %Inh: 3%
[14]
  %Inh: 0%
[15]
  %Inh: 0%
[16]
  %Inh: 0%
[17]
  %Inh: 70%
[18]
  %Inh: 0%
[19]
  %Inh: 7%
[20]
  %Inh: 0%

## c1ccc(-c2n[nH]cc2-c2ccnc3ccccc23)nc1 [GW271431]
[1]
  %Inh: 0%
[2]
  %Inh: 23%
[3]
  %Inh: 28%
[4]
  %Inh: 13%
[5]
  %Inh: 23%
[6]
  %Inh: 0%
[7]
  %Inh: 0%
[8]
  %Inh: 19%
[9]
  %Inh: 25%
[10]
  %Inh: 0%
[11]
  %Inh: 17%
[12]
  %Inh: 30%
[13]
  %Inh: 0%
[14]
  %Inh: 0%
[15]
  %Inh: 24%
[16]
  %Inh: 0%
[17]
  %Inh: 34%
[18]
  %Inh: 0%
[19]
  %Inh: 0%
[20]
  %Inh: 0%

## O=C(NCCNc1ccnc(Nc2ccc(F)cc2)n1)Nc1ccccc1F [GSK1379880]
[1]
  %Inh: 31%
[2]
  %Inh: 0%
[3]
  %Inh: 0%
[4]
  %Inh: 0%
[5]
  %Inh: 0%
[6]
  %Inh: 0%
[7]
  %Inh: 0%
[8]
  %Inh: 0%
[9]
  %Inh: 0%
[10]
  %Inh: 0%
[11]
  %Inh: 0%
[12]
  %Inh: 0%
[13]
  %Inh: 1%
[14]
  %Inh: 0%
[15]
  %Inh: 9%
[16]
  %Inh: 0%
[17]
  %Inh: 0%
[18]
  %Inh: 0%
[19]
  %Inh: 20%
[20]
  %Inh: 0%

## Cc1c2ccc(N(C)c3ccnc(Nc4cccc(S(N)(=O)=O)c4)n3)cc2nn1Cc1ccccc1.Cl.Cl [GW787226]
[1]
  %Inh: 0%
[2]
  %Inh: 0%
[3]
  %Inh: 0%
[4]
  %Inh: 11%
[5]
  %Inh: 2%
[6]
  %Inh: 0%
[7]
  %Inh: 0%
[8]
  %Inh: 0%
[9]
  %Inh: 0%
[10]
  %Inh: 16%
[11]
  %Inh: 0%
[12]
  %Inh: 0%
[13]
  %Inh: 9%
[14]
  %Inh: 66%
[15]
  %Inh: 76%
[16]
  %Inh: 0%
[17]
  %Inh: 9%
[18]
  %Inh: 0%
[19]
  %Inh: 3%
[20]
  %Inh: 0%

## Cc1cccc(Cn2ccn3c(=O)cc(N4CCOCC4)nc23)c1 [GSK2297542]
[1]
  %Inh: 34%
[2]
  %Inh: 19%
[3]
  %Inh: 70%
[4]
  %Inh: 9%
[5]
  %Inh: 71%
[6]
  %Inh: 0%
[7]
  %Inh: 0%
[8]
  %Inh: 9%
[9]
  %Inh: 28%
[10]
  %Inh: 20%
[11]
  %Inh: 5%
[12]
  %Inh: 27%
[13]
  %Inh: 20%
[14]
  %Inh: 0%
[15]
  %Inh: 15%
[16]
  %Inh: 0%
[17]
  %Inh: 0%
[18]
  %Inh: 8%
[19]
  %Inh: 20%
[20]
  %Inh: 0%

## CN1c2ccc(CNc3ccc(F)cc3)cc2-c2c(cnn2C)S1(=O)=O
[1]
  %Inh: 0%
[2]
  %Inh: 0%
[3]
  %Inh: 50%
[4]
  %Inh: 0%
[5]
  %Inh: 63%
[6]
  %Inh: 0%
[7]
  %Inh: 1%
[8]
  %Inh: 4%
[9]
  %Inh: 0%
[10]
  %Inh: 0%
[11]
  %Inh: 0%
[12]
  %Inh: 0%
[13]
  %Inh: 22%
[14]
  %Inh: 0%
[15]
  %Inh: 0%
[16]
  %Inh: 15%
[17]
  %Inh: 0%
[18]
  %Inh: 0%
[19]
  %Inh: 0%
[20]
  %Inh: 13%

## COc1cc2c(cc1OCCN1CCN(C)CC1)ncc1c3ccc(C#N)cc3[nH]c21
[1]
  %Inh: 100%
[2]
  %Inh: 19%
[3]
  %Inh: 44%
[4]
  %Inh: 16%
[5]
  %Inh: 0%
[6]
  %Inh: 93.5%
[7]
  %Inh: 70%
[8]
  %Inh: 92.6%
[9]
  %Inh: 86%
[10]
  %Inh: 0%
[11]
  %Inh: 86%
[12]
  %Inh: 70%
[13]
  %Inh: 8%
[14]
  %Inh: 7%
[15]
  %Inh: 7%
[16]
  %Inh: 0%
[17]
  %Inh: 0%
[18]
  %Inh: 2%
[19]
  %Inh: 0%
[20]
  %Inh: 0%

## O=C(Nc1n[nH]c2cc(-c3cccc(F)c3)ccc12)C1CC1 [SB-735464]
[1]
  %Inh: 0%
[2]
  %Inh: 0%
[3]
  %Inh: 22%
[4]
  %Inh: 0%
[5]
  %Inh: 31%
[6]
  %Inh: 19%
[7]
  %Inh: 1%
[8]
  %Inh: 0%
[9]
  %Inh: 27%
[10]
  %Inh: 0%
[11]
  %Inh: 18%
[12]
  %Inh: 14%
[13]
  %Inh: 10%
[14]
  %Inh: 2%
[15]
  %Inh: 9%
[16]
  %Inh: 23%
[17]
  %Inh: 0%
[18]
  %Inh: 27%
[19]
  %Inh: 0%
[20]
  %Inh: 8%

## COC(=O)Nc1nc2cc(Oc3ccc(NC(=O)Nc4cc(F)ccc4F)cc3)ccc2[nH]1.Cl [GW701424]
[1]
  %Inh: 77%
[2]
  %Inh: 27%
[3]
  %Inh: 20%
[4]
  %Inh: 7%
[5]
  %Inh: 4%
[6]
  %Inh: 0%
[7]
  %Inh: 0%
[8]
  %Inh: 20%
[9]
  %Inh: 11%
[10]
  %Inh: 0%
[11]
  %Inh: 0%
[12]
  %Inh: 4%
[13]
  %Inh: 0%
[14]
  %Inh: 0%
[15]
  %Inh: 6%
[16]
  %Inh: 0%
[17]
  %Inh: 0%
[18]
  %Inh: 0%
[19]
  %Inh: 0%
[20]
  %Inh: 20%

## O=C(NOCC1CC1)c1ccc(F)c(F)c1Nc1ccc(I)cc1Cl
[1]
  %Inh: 0%
[2]
  %Inh: 0%
[3]
  %Inh: 0%
[4]
  %Inh: 0%
[5]
  %Inh: 0%
[6]
  %Inh: 0%
[7]
  %Inh: 0%
[8]
  %Inh: 0%
[9]
  %Inh: 0%
[10]
  %Inh: 32%
[11]
  %Inh: 0%
[12]
  %Inh: 0%
[13]
  %Inh: 3%
[14]
  %Inh: 0%
[15]
  %Inh: 0%
[16]
  %Inh: 0%
[17]
  %Inh: 12%
[18]
  %Inh: 0%
[19]
  %Inh: 0%
[20]
  %Inh: 0%

## O=c1cc(N2CCOCC2)nc2n(Cc3cccc(F)c3)ccn12 [GSK2297430]
[1]
  %Inh: 0%
[2]
  %Inh: 4%
[3]
  %Inh: 15%
[4]
  %Inh: 0%
[5]
  %Inh: 4%
[6]
  %Inh: 0%
[7]
  %Inh: 0%
[8]
  %Inh: 0%
[9]
  %Inh: 13%
[10]
  %Inh: 11%
[11]
  %Inh: 25%
[12]
  %Inh: 3%
[13]
  %Inh: 0%
[14]
  %Inh: 3%
[15]
  %Inh: 6%
[16]
  %Inh: 0%
[17]
  %Inh: 0%
[18]
  %Inh: 7%
[19]
  %Inh: 1%
[20]
  %Inh: 0%

## Cc1ccc(NC(=O)c2ccnc(N3CCN(C)CC3)c2)cc1-c1ccc(C(=O)NCC2CC2)cc1 [GW775604]
[1]
  %Inh: 0%
[2]
  %Inh: 0%
[3]
  %Inh: 0%
[4]
  %Inh: 0%
[5]
  %Inh: 0%
[6]
  %Inh: 0%
[7]
  %Inh: 0%
[8]
  %Inh: 0%
[9]
  %Inh: 0%
[10]
  %Inh: 0%
[11]
  %Inh: 0%
[12]
  %Inh: 0%
[13]
  %Inh: 10%
[14]
  %Inh: 0%
[15]
  %Inh: 0%
[16]
  %Inh: 0%
[17]
  %Inh: 0%
[18]
  %Inh: 0%
[19]
  %Inh: 34%
[20]
  %Inh: 0%
